NALP3 yeast inh: inhibitors of NALP3 inflammasome in yeast; Yeast reconstituted NLRP3/ASC/caspase-1, beta-gal luminescence, 24 h; inhibition, % at 10 µM; 0.39% of 330,000 active; AID 2825;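 active = inhibition of 50% or more; inactive = inhibition below 50%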;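 also: plate controls were induced DMSO wells for no effect and uninduced yeast grown without galactose for full effect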
TIM10 inh: inhibits growth of TIM10 yeast strain | S. cerevisiae TIM10 strain growth, BacTiter-Glo luminescence, 24 h | inhibition, % at 10 µM | 1.4% of 330,000 active;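 active = inhibition of 40% or more at the single tested concentration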;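 also: wild-type TIM10 isogenic control strain grown at permissive 25 °C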
tim10-1 inh: inhibits growth of tim10-1 mutant yeast; inhibition, % at 20 µM; 2.2% of 330,000 active; S. cerevisiae tim10-1 ts strain growth, BacTiter-Glo, 24 h; AID 463190;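 active = inhibition of at least 40%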;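 also: mutant grown at 25 °C; 0% = DMSO wells with yeast and 100% = wells holding no yeast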
tim23-1 inh: tim23-1 yeast growth inhibition; S. cerevisiae tim23-1 growth, BacTiter-Glo luminescence, 24 h; inhibition, % at 20 µM; 1.3% of 330,000 active; AID 463212;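 active = growth inhibition of the mutant yeast at or above 50%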;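 also: temperature-sensitive mutant grown at 25 °C; plate controls were DMSO-treated mutant yeast for no effect and medium wells lacking yeast for full effect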
NALP1 inh: blocks the NALP1 inflammasome reconstituted in yeast; S. cerevisiae NALP1/ASC/caspase-1 growth, X-gal OD620, 72 h; inhibition, % at 10 µM; 0.61% of 280,000 active; in the data active = inhibition mostly above about 24%, no sharp cut-off; inactive = mostly below about 32%
tim10-1 conf: confirmation of tim10-1 mutant yeast growth inhibitors | shares compounds with tim10-1 inh | S. cerevisiae tim10-1 ts strain growth, BacTiter-Glo, 24 h | inhibition, % at 20 µM | 56% of 7,400 active | AID 463213;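 active = inhibition of yeast growth at or above a set limit in either of two repeat tests at 20 µM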;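 also: tim10-1 mutant grown at permissive 25 °C to find synthetic lethal compounds; 0% = DMSO yeast wells and 100% = medium wells without yeast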
Active calls of the source: *; · = not tested or not shown. Most compounds without a hit are left out; they make up all but 4% or so of the library.

SMILES | NALP3 yeast inh | TIM10 inh | tim10-1 inh | tim23-1 inh | NALP1 inh | tim10-1 conf
COc1cc(/C=C/C(=O)CC(=O)/C=C/c2ccc(O)c(OC)c2)ccc1O | · | 29.3 | 40.0 | 42.5 | -4.4 | 38.5*
O=c1c2ccccc2oc2ccc(NCCCN3CCOCC3)cc12 | 11.0 | 10.3 | 26.1 | 29.5 | 27.1 | ·
CCOc1ccc(N/C(=C(/C(Cl)=C(Cl)Cl)[N+](=O)[O-])n2cncn2)cc1 | 10.4 | 5.3 | 17.2 | 9.6 | 1.1 | ·
O=C(NCc1ccncc1)C1CCN(S(=O)(=O)c2ccc(Cl)c(C(F)(F)F)c2)CC1 | 4.3 | -0.1 | 0.5 | 17.2 | · | ·
COc1cc2[nH]c(C(=O)N3CCC(Cc4ccccc4)CC3)cc2c(OC)c1OC | 9.5 | 12.4 | 44.5* | 33.6 | 11.2 | 16.1
CCOC(=O)N1CCC(NC(=O)c2ccc3c(c2)N(C)C(=O)/C(=C/c2cccc(OC)c2)S3)CC1 | 15.4 | 6.7 | 29.7 | 15.8 | -9.6 | ·
CC(=O)NC(=S)Nc1sc2c(c1C#N)CCCCC2 | · | · | · | · | 10.9 | ·
O=[N+]([O-])c1cc(Br)c(OCc2nnc(-c3ccccc3)o2)c(Br)c1 | 20.1 | 14.1 | 7.4 | 6.3 | 16.2 | ·
Cc1cc2nc(-c3cc(N4CCOCC4)ccc3[N+](=O)[O-])ccn2n1 | 9.7 | -7.8 | 1.4 | 4.9 | -9.3 | ·
c1ccc2c(c1)ccc1nnc(SCc3ccc4c(c3)OCO4)n12 | 30.5 | 5.0 | 42.0* | 40.4 | -30.5 | 19.9
COc1ccc(NS(=O)(=O)c2cc(-c3cnc(C4CC4)o3)ccc2C)cc1 | 0.5 | -1.3 | 44.5* | 37.8 | 25.5 | -7.5
CC(=O)c1ccc(N2CCN(C(=O)c3cc4c(s3)CCCC4)CC2)cc1 | 28.1 | 13.0 | 46.9* | 34.5 | 17.1 | 29.7
CN(c1ccccc1)S(=O)(=O)c1ccc(C(=O)N2CCCC(C(F)(F)F)C2)cc1 (centres undefined) | 11.9 | 6.5 | 12.6 | 19.3 | 13.2 | ·
COC(=O)/C(C#N)=C\c1c(OC)[nH]c2ccccc12 | 10.7 | 13.7 | -6.8 | 2.0 | -4.2 | ·
O=C1[C@H]2[C@@H](C(=O)N1c1cc(Cl)cc(Cl)c1)[C@]1(C(=O)Nc3ccccc31)N1CCC[C@@H]21 | 13.8 | 13.1 | 44.6* | 30.7 | -3.9 | 25.6
Cn1c(=O)c2c(nc(Oc3ccc(-c4ccccc4)cc3)n2C)n(C)c1=O | 30.0 | 19.0 | 40.1* | 13.9 | 11.5 | 4.8
Cc1ccccc1NC(=O)c1ccc(-n2cncn2)nc1 | 19.2 | 8.0 | 4.0 | 6.2 | 32.4 | ·
C=CCN=c1scc(-c2ccc(F)cc2)n1/N=C/c1ccccn1 | -7.1 | 35.0 | 40.6* | 26.7 | 36.0 | 14.0
CSC1=C(C#N)C(c2ccccc2Cl)C2=C(N1)c1ccccc1C2=O (centres undefined) | 9.8 | 29.9 | 45.8* | 47.0 | -4.1 | 28.3
Cc1ccc(Nc2nnc(SC(C)C(=O)NCC3CCCO3)s2)cc1 (centres undefined) | 14.6 | 19.6 | 13.4 | 17.8 | · | ·
C[C@H]1C=CC(=O)O[C@H]1c1ccccc1 | -31.6 | 36.0 | 48.1* | 43.6 | · | 52.2*
COc1ccc(/C=C(\C#N)C(=O)OCC(=O)NCc2ccccc2OC)cc1 | 18.3 | -9.2 | 2.1 | 0.8 | · | ·
Cc1sc(N)nc1C12CC3CC(CC(C3)C1)C2 | 27.0 | 20.3 | 45.9* | 16.7 | 5.6 | 16.1
Cc1ccc(SCCN2CCC(C(C)(C)C)CCC2=O)cc1 (centres undefined) | 7.4 | 20.9 | 45.0* | 38.3 | 7.2 | 30.1
NS(=O)(=O)c1ccc(-c2ccc(/C=N/NC(=O)c3ccc([N+](=O)[O-])cc3)o2)cc1 | -2.9 | -32.3 | 0.9 | -11.2 | 15.1 | ·
SMILES | NALP3 yeast inh | TIM10 inh | tim10-1 inh | tim23-1 inh | NALP1 inh | tim10-1 conf
CNCCCCOc1ccc(C(C)(C)C)cc1Cl | 36.9 | -11.1 | -10.2 | -8.3 | 14.4 | ·
CCCCCCCCOC(=O)c1c(CSC(=N)N)n(C)c2cc(Br)c(OC(C)=O)cc12 | -2.8 | 25.1 | 45.6* | 38.7 | -3.5 | 25.9
CC(C)CCC[C@@H](C)[C@H]1CC[C@H]2[C@@H]3C(=O)C=C4C[C@@H](O)CC[C@]4(C)[C@H]3CC[C@]12C | 3.3 | 6.6 | 8.3 | 10.8 | · | ·
CC(C)N(C(=O)CSc1nc2ccccc2n1-c1ccccc1)C(C)C | 2.6 | 28.0 | 45.4* | 32.9 | 13.8 | 28.0
O=C(N[C@@H](Cc1ccccc1)C(=O)N1CCN(S(=O)(=O)c2ccccc2F)CC1)c1ccco1 | 11.1 | 3.4 | 7.2 | 15.7 | · | ·
Cc1cc(C)c(S(=O)(=O)N2CCOC2CNC(=O)C(=O)NCc2ccncc2)c(C)c1 (centres undefined) | 0.7 | 2.4 | 12.3 | 3.5 | 2.1 | ·
CCOC(=O)c1ccc(NC(=O)c2nc(S(=O)(=O)Cc3ccccc3)ncc2Cl)cc1 | 2.1 | 0.3 | 54.8* | 30.6 | 10.1 | 21.4

High-throughput results: PubChem BioAssay, Sanford-Burnham Center for Chemical Genomics
